Inconclusive results are not listed. A call without a number means that no potency is given here. The source made the active and inactive calls. Calls follow the shape of the dose curve; as a rule, active = well fitted activation curve with a large enough effect; inconclusive = small, poorly fitted or top-dose-only effect; inactive = flat fitted curve, though single readings scatter.

This assay can be described thus: Parental Cell Counter Screen for Stat Signaling Pathway Assay. The conditions noted are these: ME-180 (cervical carcinoma) parental cells, blue fluorescence artefact counter-screen; series mostly up to 38.3 µM. From the text: NIH Molecular Libraries Screening Centers Network [MLSCN] NIH Chemical Genomics Center [NCGC] MLSCN Grant: None NCGC Assay Overview: This assay is a counter screen for the Stat signaling pathway assay (PubChem AID 446). The Stat assay is cell-based and measures Interleukin 6 (IL-6) mediated modulation of a beta-lactamase reporter gene controlled by a STAT inducible element (SIE-bla cells, Invitrogen). IL-6 is a cytokine that signals via the JAK/STAT pathway and is implicated in cancer and inflammation. […] Compounds active in the parental ME-180 cells are likely fluorescent.
NCGC Assay Protocol Summary: Cells were trypsinized, washed in assay medium (AM, OPTI MEM with 0.5% fetal bovine serum, 0.1 mM nonessential amino acids, 1 mM sodium pyruvate, 10mM HEPES pH 7.3, 100U/ml penicillin, and 100 ug/ml streptomycin) and suspended at […] in AM. Approximately 2500 cells in 5 uL/well was dispensed into 1536-well plates and the cells were incubated overnight at 37 C. 23 nL of compound were delivered by a pin tool and 1 uL of IL-6 (40 pM final concentration in AM) was added. After plates were incubated at 37 C for 5 hrs, 1uL of detector mix (LiveBLAzerTM, Invitrogen) was added, the plates incubated at room temperature for 2.5 hrs, and fluorescence intensity at 460 and 530 nm emissions was measured at 405 nm excitation by an Envision (Perkin Elmer).
Background: Counterscreens check selectivity or assay interference.
`COc1cccc2c1[C@H](CO)N1[C@H](C#N)[C@@H]3C[C@H](C(=O)O)[C@@H]([C@@H]1C2)N3C`: the Potency entry was “inactive”.

In the case of `CC[C@@H]1CN2CCc3cc(OC)c(OC)cc3[C@H]2C[C@@H]1C[C@H]1NCCc2cc(OC)c(OC)cc21`, the Potency result is “inactive”. As to `CCCCCCc1cc2cc(-c3nnc(-c4ccccc4O)o3)c(=O)oc2cc1O`, the Potency was 0.0126 µM (active).

On to `C[n+]1cc2c3c(ccc2c2ccc4cc5c(cc4c21)OCO5)OCO3`, for which the Potency was 10 µM (active). For the compound `CN1CCc2c(sc3ncn4nc(-c5ccccc5O)nc4c23)C1`, the Potency was 31.6 µM (active).

With `O=C1Nc2ccc(I)cc2/C1=C/c1cc(Br)c(O)c(Br)c1`, the Potency result was “inactive”. Turning to `Cc1ccc(CNC(=O)c2cc3c(=O)n4ccccc4nc3n(CC3CCCO3)c2=N)cc1` (stereo not given), the Potency was 10 µM (active). `Cc1ccccc1CNc1ncnc2c1ncn2[C@@H]1O[C@@H](CO)[C@H](O)[C@@H]1O`: the Potency result was “inactive”. Under `COc1cccc2c1C(=N)c1c(O)c3c(c(O)c1C2=O)C[C@](O)(C(C)=O)C[C@@H]3O[C@H]1C[C@H](N)[C@@H](O)[C@H](C)O1` stands “inactive”. Consider `COc1ccc(-c2nn3c(COc4ccccc4)nnc3s2)cc1OC`, for which the Potency result is “inactive”. In the case of `COc1cccc2c1C(=O)c1c(O)c3c(c(O)c1C2=O)C[C@@](O)(C(=O)CO)C[C@@H]3O[C@H]1C[C@H](N)[C@H](O)[C@H](C)O1`, the Potency result was “inactive”. `COc1c2c(nc3ccccc13)O[C@@H]([C@@](C)(O)CO)C2`: the Potency result is “inactive”. Under `NCCSc1nc2ccccc2s1` stands “inactive”; under `CCCCSc1nc(N)c(C#N)c(-c2cccs2)c1C#N`, “inactive”; under `COc1ccc2c(c1)c1c(C)c3cnccc3c(C)c1n2CCCN`, 31.6 µM (active). With `CCOC(=O)N1CCC(=C2c3ccc(Cl)cc3CCc3cccnc32)CC1`, the Potency result is “inactive”. With `CCNC(=O)c1cc2c(=O)n3cccc(C)c3nc2n(CCc2ccccc2)c1=N`, the Potency was 12.6 µM (active). `CN(C)CCCN=c1c2ccccc2n(C)c2[nH]c(=O)n(C)c(=O)c12`: the Potency entry was “inactive”.

For `COc1ccc(C(=O)CCN(C)C)c2ccccc12`, the Potency result is “inactive”. Take `N/C(=N\O)c1cn([C@@H]2O[C@@H](CO)[C@H](O)[C@@H]2O)c2ncnc(NO)c12`: the Potency result was “inactive”. For the compound `Cc1oc2cc(O)cc(C)c2c(=O)c1-c1cnn(-c2ccccc2)c1`, the Potency entry is “inactive”. As for `O=C(O)CCc1c2ccc(=O)c(O)c-2oc2c(O)c(O)ccc12`, the Potency result is “inactive”. The same measure for `C=CCNC(=O)C(C#N)c1nc2ccccc2nc1N1CCCCCC1` (stereo not given): 15.8 µM (active); for `CCOC(=O)CCc1c(C)c(C#N)c2[nH]c3ccccc3n2c1=O`: “inactive”; for `C=CCn1c(SCC(=O)c2ccc(NS(=O)(=O)c3ccccc3)cc2)nnc1-c1cccs1`: “inactive”.

Take `C=C1C(=O)O[C@@H]2[C@@H]1CC/C(C)=C\CC[C@@]1(C)O[C@H]21`: the Potency result was “inactive”.

Turning to `OC[C@@H]1CCC[C@H](n2cnc3c(=S)nc[nH]c32)O1`, the Potency entry is “inactive”. For `CC1CCN(c2oc(-c3ccccc3Cl)nc2C#N)CC1`, the Potency result was “inactive”. For the compound `CCc1cc2c(=O)c(-c3nc4ccccc4[nH]3)coc2cc1OC(=O)N1CCOCC1`, the Potency was 12.6 µM (active). In the case of `Cc1ccc(S(=O)(=O)N2CCN(c3nc(C(C)C)c4c(c3C#N)CC(C)(C)OC4)CC2)cc1`, the Potency entry was “inactive”.

For `Cc1ccc(S(=O)(=O)N2CCN(c3nc(C)c4c(c3C#N)CC(C)(C)OC4)CC2)cc1`, the Potency result is “inactive”. For `CC1(C)Cc2c(C#N)c(NCCc3ccccc3)nc(-c3ccco3)c2CO1`, the Potency is 5.01 µM (active). Regarding `ClC(Br)=C(n1cnc2ccccc21)n1cnc2ccccc21`, the Potency entry is “inactive”. On to `CCC(=O)Oc1oc(-c2ccccc2)nc1C=Nc1ccccc1OC`, for which the Potency result is “inactive”. On to `CCN(CC)CCN1C(=O)c2cccc3cc(N)cc(c23)C1=O`, for which the Potency result was “inactive”.

Consider `CCCCc1nc(NCCNC(=O)c2ccco2)c(C#N)c2c1CSC(C)(C)C2`, for which the Potency result was “inactive”.

`CC(C)N1CC=C2C(C#N)=C(N)C(C#N)(C#N)C(c3ccccc3)C2C1` (stereo not given): the Potency was 5.01 µM (active). On to `CCOC(=O)CSc1nnc2n(Cc3ccccc3)c(=O)c3c4c(sc3n12)CCC4`, for which the Potency entry was “inactive”. `O=c1c(O)c(-c2ccc(O)c(O)c2)oc2cc(O)cc(O)c12`: the Potency result was “inactive”. With `CCSc1nc(N)c(C#N)c(-c2ccccc2Cl)c1C#N`, the Potency entry is “inactive”.
